For 46 compounds, viability index results are on record in the supplement of paper PMC4723716.

SMILES strings stand for the structures. ± gives the uncertainty stated by the source. Whole data set: some 9,900 compounds, median “viability index relative to DMSO control” near 1, cut for the lowest 2% near 0.85. The sample holds the lowest values, similar compounds and a random draw of the others, so the mix is not that of the screen.

In this experiment the test system is Plasmodium falciparum NF54 stage V gametocytes. As to the kind of experiment: viability index relative to DMSO control (fraction); higher = less gametocyte killing. The note with it: 2.5 µM, incubation time: 72 h. An outline of the steps: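 Stage V gametocytes of P. falciparum NF54 were held in serum-free screening medium at 0.75% gametocytemia and 1.25% hematocrit, 10 µl per well of a 1,536-well plate, and exposed to compound at 2.5 µM for 72 hr at 37°C under low oxygen. A 3 µl mix of 2.5 µM MitoTracker Red CMXRos with 0.13% saponin was then added for one to two hours, after which one field per well was imaged and red particles of 20–70 µm2 were counted. The viability index equals this count divided by the plate mean from wells given solvent alone.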

Setting [1] is: library set: Broad Institute DOS.
[2] abbreviates: library set: Broad Institute Blood Stage.

Consider `Cc1noc(C)c1NC(=O)N(C)C[C@H]1Oc2ccc(NC(=O)Cc3cn(C)c4ccccc34)cc2CC(=O)N([C@@H](C)CO)C[C@H]1C`, for which the viability index under setting [1] is 0.941 ± 0.2.
On to `Cc1noc(C)c1S(=O)(=O)N(C)C[C@@H]1OCc2cn(nn2)CCCC(=O)N([C@@H](C)CO)C[C@H]1C`, for which the viability index under setting [1] came out at 1.03 ± 0.014.
The compound `COc1ccc2c3c([C@H](CO)N(Cc4ccccc4Cl)C[C@]33CCN(CC3)C(=O)CC3CC3)n(C)c2c1` returned a viability index under setting [1] of 0.922 ± 0.014.
Under setting [2], `COc1cccc(-c2cccc(-c3nc(C(=O)NCc4ccc(Oc5ccccc5)cc4)cc4c3[C@@H](CCO)N(S(=O)C(C)(C)C)C4)c2)c1` (stereo partly specified) gave a viability index of 0.799 ± 0.032.
In turn, `COc1ccc2c3c([C@H](CO)N(C[C@]33CCN(CC3)C(=O)Nc3cccc(F)c3)C(=O)CN3CCOCC3)n(C)c2c1` returned a viability index under setting [1] of 0.941 ± 0.018.
`C[C@@H]1CN([C@@H](C)CO)C(=O)Cc2cc(NC(=O)CCC(F)(F)F)ccc2O[C@@H]1CN(C)CC1CC1` registered a viability index under setting [1] of 1.04 ± 0.075.
Compound `CC(C)NC(=O)N1[C@H](C#N)[C@H](c2ccc(C#CC3CCCCC3)cc2)[C@@H]1CO` yielded a viability index under setting [2] of 0.822 ± 0.041.
Under setting [1], `CCC(=O)N1[C@H](CO)[C@@H]2c3ccccc3N(C(=O)c3cnccn3)C[C@@H]21` showed a viability index of 0.908 ± 0.3.
Still for that read-out and setting: the same measure for `CCCNC(=O)N1[C@H](CO)[C@H](c2ccc(C#Cc3cccc(F)c3)cc2)[C@@H]1C#N`: 1.09 ± 0.027; for `C[C@@H]1CN([C@@H](C)CO)S(=O)(=O)c2ccc(C#Cc3cccc(F)c3)cc2O[C@H]1CN(C)S(=O)(=O)c1cn(C)cn1`: 0.9366 ± 0.0027.
Regarding `COc1cccc(S(=O)(=O)N(C)C[C@@H]2Oc3ncc(C#Cc4ccc(OC)c(OC)c4)cc3C(=O)N([C@H](C)CO)C[C@@H]2C)c1`, under setting [2], the viability index amounted to 1.01 ± 0.04.
Under setting [1], `O=C(C1CCOCC1)N1CC(=O)N2[C@H](CO)[C@H](c3ccc(/C=C/c4ccccc4)cc3)[C@@H]2C1` showed a viability index of 0.99 ± 0.011.
Same read-out and setting: under `COCC#Cc1ccc([C@@H]2[C@@H](CO)N3CCCCN(C(=O)NC4CCCC4)C[C@@H]23)cc1` stands 1.01 ± 0.02.
Take `COC(=O)C[C@H]1CC[C@@H]2[C@@H](COc3ccc(NC(=O)Nc4c(C)noc4C)cc3C(=O)N2C)O1`: under setting [1], the viability index was 0.983 ± 0.14.
The same measure, in the same setting: under `COc1ccc2c3c([nH]c2c1)[C@@H](CO)N(C[C@]31CCN(Cc2ccccc2Cl)CC1)S(=O)(=O)c1cn(C)cn1` stands 0.955 ± 0.018; under `Cc1ccc(S(=O)(=O)Nc2ccc3c(c2)C(=O)N([C@@H](C)CO)C[C@@H](C)[C@H](CN(C)S(=O)(=O)c2cccs2)OCCCC[C@@H](C)O3)cc1`, 1.13 ± 0.086; under `N#C[C@H]1[C@@H](c2ccc(-c3cccnc3)cc2)[C@@H](CO)N1C(=O)C1CCOCC1`, 1.07 ± 0.031.
The same measure, in the same setting: the same measure for `Cc1ccc(S(=O)(=O)N(C)C[C@@H]2Oc3cc(C#CC4CCCC4)ccc3S(=O)(=O)N([C@H](C)CO)C[C@H]2C)cc1`: 0.766 ± 0.091; for `O=C(Cc1ccncc1)N1CC[C@@H]2[C@H](CO)Nc3ccc(Br)cc3[C@@H]21`: 1.077 ± 0.0015.
For the compound `COc1ccc(S(=O)(=O)Nc2ccc3c(c2)CC(=O)N([C@H](C)CO)C[C@@H](C)[C@H](CN(C)Cc2ccc(C(=O)Nc4ccccc4N)cc2)O3)cc1`, the viability index under setting [1] was determined as 0.966 ± 0.1.
On the same count and under the same terms, under `COc1cccc(-c2ccccc2[C@@H]2[C@H](C#N)N(C(=O)c3ccccn3)[C@H]2CO)c1` stands 1.1 ± 0.072; under `Cc1ccc(S(=O)(=O)Nc2cccc3c2O[C@@H](CN(C)C(=O)Nc2ccc(C(F)(F)F)cc2)[C@@H](C)CN([C@H](C)CO)C3=O)cc1`, 1.08 ± 0.061; under `CCCNC(=O)Nc1ccc2c(c1)OC[C@@H](C)N(C(=O)C1CCOCC1)C[C@H](C)[C@H](OC)CN(C)C2=O`, 0.996 ± 0.052.
Same read-out and setting: under `COc1ccc2c3c([C@H](CO)NC[C@]33CN(Cc4ccc(F)cc4)C3)n(C)c2c1` stands 0.841 ± 0.014.
As to `C/C=C/c1ccc([C@@H]2[C@@H](CO)N3C(=O)CN(S(=O)(=O)c4ccccc4)C[C@H]23)cc1`, the viability index under setting [1] was 1.11 ± 0.026.
Under setting [1], `C[C@@H]1CN([C@H](C)CO)C(=O)CCCn2cc(nn2)CO[C@H]1CN(C)C(=O)Nc1cccc2ccccc12` gave a viability index of 0.99 ± 0.023.
On the same count and under the same terms, under `COc1cccc(S(=O)(=O)N(C)C[C@@H]2Oc3cc(Br)ccc3S(=O)(=O)N([C@@H](C)CO)C[C@@H]2C)c1` stands 1.07 ± 0.041; under `COc1ccc(NC(=O)N(C)C[C@@H]2Oc3c(NC(=O)CCCCCC(=O)Nc4ccccc4N)cccc3C(=O)N([C@H](C)CO)C[C@H]2C)cc1`, 0.893 ± 0.012.
The same measure, in the same setting: the same measure for `O=C([C@@H]1[C@@H](CO)[C@@H]2Cn3c(ccc(C4=CCCC4)c3=O)[C@H]1N2C(=O)c1cccnc1)N1CCOCC1`: 1.08 ± 0.038.
As to `COc1cccc(C#Cc2ccc([C@H]3[C@@H](CO)N4C(=O)CN(C(=O)c5ccccc5)C[C@H]34)cc2)c1`, the viability index under setting [2] was 0.754 ± 0.074.
`C[C@H](CO)N1C[C@H](C)[C@@H](CN(C)C(=O)Nc2ccccc2F)Oc2cc(Br)ccc2S1(=O)=O` returned a viability index under setting [1] of 1.01 ± 0.02.
Still for that read-out and setting: under `CO[C@@H](CN(C)Cc1nccs1)[C@@H](C)CN([C@@H](C)CO)S(=O)(=O)c1ccc(F)cc1` stands 1.04 ± 0.0028; under `C[C@H](CO)N1C[C@H](C)[C@H](CN(C)C(=O)Nc2ccc(C(F)(F)F)cc2)Oc2c(NC(=O)c3ccc(-c4nccs4)cc3)cccc2C1=O`, 1.04 ± 0.021; under `C[C@@H]1CN([C@H](C)CO)C(=O)c2cc(NC(=O)C3CCCCC3)ccc2O[C@@H](C)CCCCO[C@@H]1CN(C)C(=O)CCC(F)(F)F`, 0.817 ± 0.26.
Compound `COc1ccc2c3c([C@@H](CO)N(C[C@]33CCN(CC3)C(=O)c3ccc4OCOc4c3)C(=O)Nc3ccc(F)cc3)n(C)c2c1` displayed a viability index under setting [1] of 0.967 ± 0.057.
Same read-out and setting: the same measure for `COc1ccc2c3c([C@@H](CO)N(C[C@]33CCN(CC3)C(=O)c3ccccc3)C(=O)c3ccccc3)n(C)c2c1`: 0.761 ± 0.011; for `Cc1cccc(-c2ccc([C@@H]3[C@@H]4CN(C(=O)CN(C)C)C[C@H]3N4)cc2)c1`: 0.477 ± 0.045; for `COc1ccc2c3c([nH]c2c1)[C@@H](CO)N(C[C@]31CCN(CC1)C(C)=O)C(C)=O`: 0.9689 ± 0.0023.
Under setting [1], `COc1ccc(NC(=O)N2C[C@@H]3[C@H](c4ccccc42)[C@H](CO)N3Cc2ccccn2)cc1` yielded a viability index of 0.993 ± 0.11.
On the same count and under the same terms, the same measure for `C[C@H]1CN([C@@H](C)CO)C(=O)c2cc(NS(=O)(=O)c3cn(C)cn3)ccc2O[C@@H]1CN(C)C(=O)Nc1cccc2ccccc12`: 0.954 ± 0.24; for `CCCNC(=O)N1C[C@]2(CCN(CC2)C(=O)Nc2cccc(F)c2)c2c([C@H]1CO)n(C)c1cc(OC)ccc21`: 0.991 ± 0.079.
Same read-out and setting: the same measure for `O=C(Nc1ccccc1)N1C[C@@H]2N[C@H](C1)[C@@H]2c1ccc(-c2ccccc2F)cc1`: 1.03 ± 0.08; for `CN(C)C(=O)c1cccc(-c2ccc([C@@H]3[C@@H]4CN(Cc5ccccc5F)C[C@H]3N4)cc2)c1`: 0.977 ± 0.016; for `Cc1ccc(S(=O)(=O)Nc2ccc3c(c2)C(=O)N([C@@H](C)CO)C[C@@H](C)[C@@H](CN(C)S(=O)(=O)c2cccs2)OCCCC[C@@H](C)O3)cc1`: 1.13 ± 0.23.
The same measure, in the same setting: under `C[C@@H]1CN([C@H](C)CO)C(=O)CCCn2cc(nn2)CO[C@@H]1CN(C)Cc1ccccc1` stands 0.986 ± 0.035.
As for `CCCC(=O)N1C[C@@]2(C1)CN([C@H](CO)c1[nH]c3cc(OC)ccc3c21)S(=O)(=O)c1ccc(C)cc1`, the viability index under setting [1] was 0.946 ± 0.074.
